# Measurements: PubChem BioAssay AID485317 (Broad Institute, 2010)
# The whole screen tested about 290,000 compounds, of which about 11,000 (3.8%) were called active. The sample holds actives, similar compounds and a random draw of the others, so the mix is not that of the screen.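 Rule for the calls: active = mean replicate inhibition above about 79%, with every replicate also reaching it (limit read from the data); inconclusive = only one of the two criteria met; inactive = mean below limit and not every replicate reaching it.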
# Target: FAD-linked sulfhydryl oxidase ALR (Homo sapiens) (UniProt P55789)
# Sequence (P55789 whole entry, looked up): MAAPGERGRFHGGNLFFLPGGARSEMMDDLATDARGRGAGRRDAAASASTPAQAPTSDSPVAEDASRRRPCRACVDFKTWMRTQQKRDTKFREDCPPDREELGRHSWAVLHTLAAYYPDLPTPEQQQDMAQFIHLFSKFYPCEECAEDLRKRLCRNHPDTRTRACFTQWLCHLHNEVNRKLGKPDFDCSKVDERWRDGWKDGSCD
# Assay: ALR-catalysed DTT oxidation blockers – biochemical, H2O2 detection, HRP-luminol luminescence, single point, primary screen (AID 485317)
# Conditions: purified ALR, active compounds read high, concentration not given here
row,SMILES,inhibition
1,COc1ccc(/C=N/Nc2nc3ccccc3o2)cc1OC,-12.6% (inactive)
2,Cc1ccc(NC(=O)CSCC(=O)Nc2sccc2C#N)cc1,98.7% (active)
3,CC1CN(C(=O)c2ccc([N+](=O)[O-])s2)CC(C)O1 (centres undefined),-91.3% (inactive)
4,O=C(NN1CCOCC1)c1cccc(F)c1,-5.96% (inactive)
5,CC(C)(C)OC(=O)NCCCCCNC(=O)c1[nH]cnc1C(=O)Nc1nccs1,-6.55% (inactive)
6,CCCCCOc1ccc(CSC2=NCCN2)cc1[N+](=O)[O-],98.8% (active)
7,CC(C)c1ccc(NC(=O)NC2CCCCC2)cc1,-0.723% (inactive)
8,COc1cc(/C=N\NC(=O)CNC(=O)c2cccc([N+](=O)[O-])c2)ccc1O,98.6% (active)
9,CN(C(=O)COC(=O)Cc1ccccc1[N+](=O)[O-])C1CCS(=O)(=O)C1 (centres undefined),-19.5% (inactive)
10,CCOc1ccc(NC(=O)CSc2nc3c(c(=O)n2-c2ccccc2OC)SCC3)cc1,93.4% (active)
11,CCCCn1c(N)c(N(CCC(C)C)C(=O)CC2OC(=O)c3ccccc32)c(=O)[nH]c1=O (centres undefined),-12.6% (inactive)
12,O=C(CNC(=O)c1cccnc1)N/N=C/c1cccnc1,-3.02% (inactive)
13,CCCC(=O)N1c2ccc(-c3csc(N)n3)cc2CC1C (centres undefined),98.9% (active)
14,CCC(C)N(C(=O)CSc1nnnn1-c1ccccc1OC)C1CCS(=O)(=O)C1 (centres undefined),1.16% (inactive)
15,O=C1CSC(=S)N1c1ccc(O)cc1,91.3% (active)
16,CCCCNC(=O)Nc1c(C)cc(SC#N)cc1C,96.7% (active)
17,O=C(COc1ccccc1)N1CCN=C1SCc1cccc(F)c1,15.7% (inactive)
18,CN1C(=O)c2ccc(NC(=O)c3c(F)c(F)c(F)c(F)c3F)cc2C1=O,-3.79% (inactive)
19,COc1cc(OC)cc(-c2c(C#Cc3ccsc3)c3cc(-c4ccc(OC)cc4F)ccc3n2C)c1,-17.2% (inactive)
20,Nc1cccnc1Sc1ccccc1,-14.3% (inactive)
21,COc1ccc(-c2csc3ncnc(N4CCN(S(=O)(=O)c5cccc(F)c5)CC4)c23)cc1,0.272% (inactive)
22,O=C(CSc1nc(Nc2ccccc2)nc(N2CCOCC2)n1)Nc1cc(Cl)ccc1O,-0.209% (inactive)
23,O=C(COc1cccnc1[N+](=O)[O-])Nc1ccc(Cl)cc1F,-1.28% (inactive)
24,COc1ccccc1-c1nnc2n1N=C(c1ccc(OC(F)F)c(OCC3CC3)c1)CS2,0.875% (inactive)

row,SMILES,inhibition
1,CC(=O)NC(CC(=O)Nc1ccc(S(=O)(=O)N2CCOCC2)cc1)c1ccccc1 (centres undefined),-5.33% (inactive)
2,CC(C)c1ccc(/C=C/C(=O)NCCCN2CCOCC2)cc1,3.5% (inactive)
3,Cc1cccc(C(=O)N2CCC(c3nc4ccccc4s3)CC2)c1,-11.6% (inactive)
4,Cc1ccc(Nc2nnc(SCc3ccccc3)s2)cc1,-12.9% (inactive)
5,CC(NC(=O)COC(=O)c1ccc2ccccc2n1)c1ccccc1 (centres undefined),-0.035% (inactive)
6,CCN(CCCNC(=O)c1ccc2c(c1)NC(=O)CN2C)c1cccc(C)c1,94.3% (active)
7,CC(NC(=O)c1ccccc1F)c1cccc2ccccc12 (centres undefined),-16.5% (inactive)
8,CC(Sc1ncnc2c1cnn2-c1ccccc1)C(=O)Nc1ccc(N2CCOCC2)cc1 (centres undefined),-5.27% (inactive)
9,CCOC(=O)/C=C/c1ccc(C(F)(F)F)cc1S(=O)(=O)NC(C)(C)C,20.8% (inactive)
10,Cn1nc(-c2ccc(Cl)cc2)c2cc(C(=O)NCc3ccco3)sc21,86.8% (active)
11,OCC[C@H]1C[C@@H](O)[C@H](O)[C@@]2(OCCc3ccccc32)O1,-5.81% (inactive)
12,COCCn1c(C)cc(C(=O)CSc2nnc(C3CC3)n2C2CC2)c1C,13.1% (inactive)
13,O=C(NNc1cc(Cl)cc(Cl)c1)c1c(F)cccc1Cl,3.41% (inactive)
14,CCCCOC(=O)CCCc1ccc([N+](=O)[O-])cc1[N+](=O)[O-],-8.65% (inactive)
15,CC(NS(=O)(=O)c1ccccc1)c1n[nH]c(=S)n1-c1ccccc1 (centres undefined),86.4% (active)
16,CCOC(=O)c1ccccc1NC(=O)CSc1nc2ccccc2c(=O)[nH]1,-0.524% (inactive)
17,Nc1nc(SCC(=O)Nc2ccc(Cl)c([N+](=O)[O-])c2)n[nH]1,-3.76% (inactive)
18,CCOc1ncccc1C(=O)OCC(=O)Nc1cccc(S(=O)(=O)N2CCCCCC2)c1,0.144% (inactive)
19,C=C(C)COc1ccc(-c2n[nH]c(C)c2-c2ccccc2OC)c(O)c1,-0.153% (inactive)
20,CC(=O)CC(CC(=O)NC1CCCCC1)c1ccccc1 (centres undefined),-6.14% (inactive)
21,COc1ccc(NS(=O)(=O)c2cc(NC(=O)c3ccc(S(=O)(=O)N(C)C)cc3)ccc2N2CCOCC2)cc1,0.706% (inactive)
22,O=C1Nc2ccccc2/C1=C/c1ccnc2ccccc12,-5.03% (inactive)
23,c1ccc(-c2cnc(CN3CCN(c4ccccc4)CC3)o2)cc1,88.2% (active)
24,CCOc1ccccc1Oc1cn[nH]c1-c1ccc(OC)cc1O,59.2% (inactive)

row,SMILES,inhibition
1,CC(=O)c1c(C)[nH]c(C(=O)N2CCN(S(=O)(=O)c3ccc(F)c(F)c3)CC2)c1C,-0.525% (inactive)
2,COc1cc(/C=C(\C#N)c2nc3c(s2)CC(C)CC3)ccc1O (centres undefined),70% (inactive)
3,Cc1ccc(C(=O)NCC(=O)NC2CC2)cc1,0.292% (inactive)
4,COc1ccc(Cn2c(=S)[nH]c3cc(C(=O)N4CCCCC4)ccc3c2=O)cc1,9.27% (inactive)
5,Fc1ccc(-c2ccc(-c3nn4c(-c5ccco5)nnc4s3)o2)cc1,98.5% (active)
6,S=C(NCCc1ccccc1)N1CCCCC1,-4.5% (inactive)
7,CCOC(=O)c1c(NC(=S)Nc2ccccc2C)sc2c1CCC2,-0.578% (inactive)
8,O=C(NCCCN1CCOCC1)c1ccccc1NS(=O)(=O)c1ccc(Br)cc1,-9.12% (inactive)
9,CC(=O)C(CC(=O)N1CCCC1)C(=O)Nc1ccc(Cl)cc1 (centres undefined),23.9% (inactive)
10,O=C(Nc1cccc2c1CCCC2)c1ccc(F)cc1,-21.6% (inactive)
11,C=CCn1c(CNC(=O)c2ccco2)nnc1SCC(=O)c1ccc(OC)cc1,29.4% (inactive)
12,CC1CC(C)(C)NC(=S)N1CCC(=O)N1CCN(Cc2ccccc2)CC1 (centres undefined),-28.3% (inactive)
13,COc1ccccc1C(=O)NC(CCSC)C(=O)N1CCN(C/C=C/c2ccccc2)CC1 (centres undefined),-15.9% (inactive)
14,CN(C)/C=C1/C(=O)Nc2ccccc21,98.8% (active)
15,O=C1N[C@@H](c2ccccc2)COC(=O)[C@H](Cc2ccc(F)cc2)C/C=C\C[C@@H]1CC(=O)N(CCO)Cc1ccccc1,-1.44% (inactive)
16,Cc1cc(C)c(-c2c(O)c3ccccc3n(C)c2=O)c(C)c1,-13.7% (inactive)
17,CSCCC1NC(=O)N(CC(=O)Nc2cccc(S(=O)(=O)N3CCCCCC3)c2)C1=O (centres undefined),9.93% (inactive)
18,CCc1ccc(OC(C)C(=O)Nc2ccc(S(=O)(=O)Nc3cc(C)on3)cc2)cc1 (centres undefined),9.12% (inactive)
19,O=C(Nc1c2c(nc3ccccc13)CCCC2)c1ccccc1Br,-5.44% (inactive)
20,S=c1[nH]nc(-c2ccco2)n1/N=C/c1ccc(Br)s1,68.5% (inactive)
21,CC(=O)Nc1cccc(-c2csc(Nc3cccc(C)n3)n2)c1,-4.7% (inactive)
22,COc1ccc(-c2nc(CS(=O)CC(=O)NCc3cccnc3)c(C)o2)cc1OC (centres undefined),99.2% (active)
23,S=c1[nH]nc(CSCc2ccc(Cl)cc2Cl)n1-c1ccccc1,1.91% (inactive)
24,O=C(O)c1n[nH]nc1-c1ccccc1,-0.621% (inactive)

row,SMILES,inhibition
1,CCOC(=O)c1ccc(-n2c(CCC(=O)O)ccc2-c2ccccc2)cc1,6.43% (inactive)
2,COCCNC(=O)c1ccc(-n2c(SCc3cccnc3)nc3ccccc3c2=O)cc1,-2.07% (inactive)
3,COc1ccc(/C=C2/SC(=O)N(CCCCCC(=O)Nc3ccccc3C(=O)O)C2=S)cc1,98.9% (active)
4,O=C(Nn1cnnc1)c1ccc([N+](=O)[O-])cc1,-3.87% (inactive)
5,Brc1ccc(CSc2ccc(-c3ccco3)nn2)cc1,98.2% (active)
6,Cc1cc(NC(=O)CSc2nc3ccccc3n2CC(C)C)no1,-5.8% (inactive)
7,CCN(CC)c1ccc(/C=N/Nc2nc(C)cc(=O)[nH]2)cc1,99.1% (active)
8,COc1ccccc1NC(=O)CSc1nnc(Cn2nnc(-c3ccccc3)n2)n1-c1ccccc1,-1.41% (inactive)
9,Cc1ccc(OCc2n[nH]c(=S)n2-c2ccccc2)cc1,65.2% (inactive)
10,CSC1=NCCN1C(=O)Cc1cccc2ccccc12,-43.6% (inactive)
11,COc1ccc(CNC(=O)Cc2ccc(-c3ccccc3)cc2)cc1OC,-4.45% (inactive)
12,COC(=O)c1nc(NC(=O)c2ccccc2)n[nH]1,97.4% (active)
13,O=C(NCc1ccccc1)c1ccc(CNc2c(N3CCCC3)c(=O)c2=O)cc1,-1.76% (inactive)
14,COc1cccc2sc3cc(NCC[C@@H]4CCCN4C)ccc3c(=O)c12,-1.66% (inactive)
15,O=C(Cc1ccc(S(=O)(=O)N2CCOCC2)s1)N1CCN(c2ccc(C(F)(F)F)cc2[N+](=O)[O-])CC1,-1.8% (inactive)
16,CCOC(=O)CSC1=C(C#N)C(c2sccc2C)CC(=O)N1 (centres undefined),2.21% (inactive)
17,CCOc1ccc(NC(=O)c2ccc(NC(=O)CN3C(=O)C(=O)N(CC(C)C)C3=O)cc2)cc1,-8.04% (inactive)
18,CCOc1ccc(NC(=O)CN(C)C(=O)Cc2sc(C)nc2-c2ccc(F)cc2)cc1OCC,-2.09% (inactive)
19,Cc1ccc(OCc2n[nH]c(=S)n2-c2ccc(C)cc2)cc1,47.3% (inactive)
20,Cc1csc(NC(=O)CSc2nc(=O)n(CCCN(C)C)c3c2CCC3)n1,-272% (inactive)
21,Cc1ccnc(SCC(=O)Nc2cccc(S(=O)(=O)N3CCOCC3)c2)n1,-3.28% (inactive)
22,Oc1ccc2nc(Cc3ccccc3)[nH]c2c1,98.6% (active)
